Results: the supplement of paper PMC12067093, “Discovery and optimisation of a covalent ligand for TRIM25 and its application to targeted protein ubiquitination” (Chemical Science, 2025)
About 21,000 targets were measured; listed, in parts, are those with the largest changes and a random draw of the rest.

compound: CC1Cc2ccccc2N1C(=O)C1CCCN(C1)C(=O)CCl (mixture of isomers) [TRIM25 ligand 11 (diastereomer mixture)]; test: probe-labelled cysteine peptide fold change vs DMSO (competition) (log2 fold change); higher = less target engagement (more negative = stronger competition); details: 50 µM; THP-1; incubation time: 4 h
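Also: competitive chemoproteomic profiling in live THP-1 cells with an iodoacetamide desthiobiotin (IA-DTB) probe, comparing probe-labelled peptide intensities in compound-treated cells against DMSO-treated controls.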

UniProt P26196, sequence (P26196 whole entry, looked up): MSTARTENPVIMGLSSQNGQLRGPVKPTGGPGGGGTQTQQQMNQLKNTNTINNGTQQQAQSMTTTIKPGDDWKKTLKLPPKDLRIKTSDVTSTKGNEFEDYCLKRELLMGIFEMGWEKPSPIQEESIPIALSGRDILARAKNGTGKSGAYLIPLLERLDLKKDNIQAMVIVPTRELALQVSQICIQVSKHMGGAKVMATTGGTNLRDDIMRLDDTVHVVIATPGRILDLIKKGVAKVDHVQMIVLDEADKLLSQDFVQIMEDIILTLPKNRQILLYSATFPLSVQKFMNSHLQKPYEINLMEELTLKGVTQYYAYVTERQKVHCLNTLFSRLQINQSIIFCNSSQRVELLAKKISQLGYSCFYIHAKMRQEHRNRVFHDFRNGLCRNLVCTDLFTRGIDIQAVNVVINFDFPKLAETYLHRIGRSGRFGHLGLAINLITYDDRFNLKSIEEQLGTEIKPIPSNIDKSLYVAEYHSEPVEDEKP
UniProt Q9BVJ7, sequence (Q9BVJ7 whole entry, looked up): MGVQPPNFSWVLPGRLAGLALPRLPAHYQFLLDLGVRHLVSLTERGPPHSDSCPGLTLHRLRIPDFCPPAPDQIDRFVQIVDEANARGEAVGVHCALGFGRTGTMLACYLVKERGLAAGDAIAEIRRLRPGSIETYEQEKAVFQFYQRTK
UniProt P23786, sequence (P23786 whole entry, looked up): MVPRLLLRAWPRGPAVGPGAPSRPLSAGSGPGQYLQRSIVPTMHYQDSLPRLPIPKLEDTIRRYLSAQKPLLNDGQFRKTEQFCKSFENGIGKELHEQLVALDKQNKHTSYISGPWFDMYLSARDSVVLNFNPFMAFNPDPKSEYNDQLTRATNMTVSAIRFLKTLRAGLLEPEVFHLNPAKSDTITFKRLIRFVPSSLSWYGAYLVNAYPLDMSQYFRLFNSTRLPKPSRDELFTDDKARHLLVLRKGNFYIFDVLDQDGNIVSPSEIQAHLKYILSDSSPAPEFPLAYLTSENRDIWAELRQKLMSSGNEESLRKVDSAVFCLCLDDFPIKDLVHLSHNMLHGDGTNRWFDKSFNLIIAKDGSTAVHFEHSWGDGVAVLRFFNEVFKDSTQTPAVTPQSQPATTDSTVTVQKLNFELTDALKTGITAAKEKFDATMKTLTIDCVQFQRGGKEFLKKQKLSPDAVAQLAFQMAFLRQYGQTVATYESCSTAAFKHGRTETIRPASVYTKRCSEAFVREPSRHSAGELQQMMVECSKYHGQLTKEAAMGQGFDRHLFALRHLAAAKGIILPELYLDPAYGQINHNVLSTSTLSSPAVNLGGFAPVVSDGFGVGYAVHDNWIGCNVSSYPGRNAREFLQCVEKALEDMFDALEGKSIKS
UniProt Q8NBA8, sequence (Q8NBA8 whole entry, looked up): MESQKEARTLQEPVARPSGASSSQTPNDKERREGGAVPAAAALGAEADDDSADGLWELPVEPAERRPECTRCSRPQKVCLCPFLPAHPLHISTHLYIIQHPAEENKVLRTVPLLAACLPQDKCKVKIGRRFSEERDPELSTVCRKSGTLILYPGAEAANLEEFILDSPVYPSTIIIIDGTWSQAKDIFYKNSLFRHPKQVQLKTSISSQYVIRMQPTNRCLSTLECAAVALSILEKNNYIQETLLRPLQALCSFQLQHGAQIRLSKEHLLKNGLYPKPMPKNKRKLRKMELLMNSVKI
UniProt Q8TDJ6, sequence (Q8TDJ6 whole entry, looked up): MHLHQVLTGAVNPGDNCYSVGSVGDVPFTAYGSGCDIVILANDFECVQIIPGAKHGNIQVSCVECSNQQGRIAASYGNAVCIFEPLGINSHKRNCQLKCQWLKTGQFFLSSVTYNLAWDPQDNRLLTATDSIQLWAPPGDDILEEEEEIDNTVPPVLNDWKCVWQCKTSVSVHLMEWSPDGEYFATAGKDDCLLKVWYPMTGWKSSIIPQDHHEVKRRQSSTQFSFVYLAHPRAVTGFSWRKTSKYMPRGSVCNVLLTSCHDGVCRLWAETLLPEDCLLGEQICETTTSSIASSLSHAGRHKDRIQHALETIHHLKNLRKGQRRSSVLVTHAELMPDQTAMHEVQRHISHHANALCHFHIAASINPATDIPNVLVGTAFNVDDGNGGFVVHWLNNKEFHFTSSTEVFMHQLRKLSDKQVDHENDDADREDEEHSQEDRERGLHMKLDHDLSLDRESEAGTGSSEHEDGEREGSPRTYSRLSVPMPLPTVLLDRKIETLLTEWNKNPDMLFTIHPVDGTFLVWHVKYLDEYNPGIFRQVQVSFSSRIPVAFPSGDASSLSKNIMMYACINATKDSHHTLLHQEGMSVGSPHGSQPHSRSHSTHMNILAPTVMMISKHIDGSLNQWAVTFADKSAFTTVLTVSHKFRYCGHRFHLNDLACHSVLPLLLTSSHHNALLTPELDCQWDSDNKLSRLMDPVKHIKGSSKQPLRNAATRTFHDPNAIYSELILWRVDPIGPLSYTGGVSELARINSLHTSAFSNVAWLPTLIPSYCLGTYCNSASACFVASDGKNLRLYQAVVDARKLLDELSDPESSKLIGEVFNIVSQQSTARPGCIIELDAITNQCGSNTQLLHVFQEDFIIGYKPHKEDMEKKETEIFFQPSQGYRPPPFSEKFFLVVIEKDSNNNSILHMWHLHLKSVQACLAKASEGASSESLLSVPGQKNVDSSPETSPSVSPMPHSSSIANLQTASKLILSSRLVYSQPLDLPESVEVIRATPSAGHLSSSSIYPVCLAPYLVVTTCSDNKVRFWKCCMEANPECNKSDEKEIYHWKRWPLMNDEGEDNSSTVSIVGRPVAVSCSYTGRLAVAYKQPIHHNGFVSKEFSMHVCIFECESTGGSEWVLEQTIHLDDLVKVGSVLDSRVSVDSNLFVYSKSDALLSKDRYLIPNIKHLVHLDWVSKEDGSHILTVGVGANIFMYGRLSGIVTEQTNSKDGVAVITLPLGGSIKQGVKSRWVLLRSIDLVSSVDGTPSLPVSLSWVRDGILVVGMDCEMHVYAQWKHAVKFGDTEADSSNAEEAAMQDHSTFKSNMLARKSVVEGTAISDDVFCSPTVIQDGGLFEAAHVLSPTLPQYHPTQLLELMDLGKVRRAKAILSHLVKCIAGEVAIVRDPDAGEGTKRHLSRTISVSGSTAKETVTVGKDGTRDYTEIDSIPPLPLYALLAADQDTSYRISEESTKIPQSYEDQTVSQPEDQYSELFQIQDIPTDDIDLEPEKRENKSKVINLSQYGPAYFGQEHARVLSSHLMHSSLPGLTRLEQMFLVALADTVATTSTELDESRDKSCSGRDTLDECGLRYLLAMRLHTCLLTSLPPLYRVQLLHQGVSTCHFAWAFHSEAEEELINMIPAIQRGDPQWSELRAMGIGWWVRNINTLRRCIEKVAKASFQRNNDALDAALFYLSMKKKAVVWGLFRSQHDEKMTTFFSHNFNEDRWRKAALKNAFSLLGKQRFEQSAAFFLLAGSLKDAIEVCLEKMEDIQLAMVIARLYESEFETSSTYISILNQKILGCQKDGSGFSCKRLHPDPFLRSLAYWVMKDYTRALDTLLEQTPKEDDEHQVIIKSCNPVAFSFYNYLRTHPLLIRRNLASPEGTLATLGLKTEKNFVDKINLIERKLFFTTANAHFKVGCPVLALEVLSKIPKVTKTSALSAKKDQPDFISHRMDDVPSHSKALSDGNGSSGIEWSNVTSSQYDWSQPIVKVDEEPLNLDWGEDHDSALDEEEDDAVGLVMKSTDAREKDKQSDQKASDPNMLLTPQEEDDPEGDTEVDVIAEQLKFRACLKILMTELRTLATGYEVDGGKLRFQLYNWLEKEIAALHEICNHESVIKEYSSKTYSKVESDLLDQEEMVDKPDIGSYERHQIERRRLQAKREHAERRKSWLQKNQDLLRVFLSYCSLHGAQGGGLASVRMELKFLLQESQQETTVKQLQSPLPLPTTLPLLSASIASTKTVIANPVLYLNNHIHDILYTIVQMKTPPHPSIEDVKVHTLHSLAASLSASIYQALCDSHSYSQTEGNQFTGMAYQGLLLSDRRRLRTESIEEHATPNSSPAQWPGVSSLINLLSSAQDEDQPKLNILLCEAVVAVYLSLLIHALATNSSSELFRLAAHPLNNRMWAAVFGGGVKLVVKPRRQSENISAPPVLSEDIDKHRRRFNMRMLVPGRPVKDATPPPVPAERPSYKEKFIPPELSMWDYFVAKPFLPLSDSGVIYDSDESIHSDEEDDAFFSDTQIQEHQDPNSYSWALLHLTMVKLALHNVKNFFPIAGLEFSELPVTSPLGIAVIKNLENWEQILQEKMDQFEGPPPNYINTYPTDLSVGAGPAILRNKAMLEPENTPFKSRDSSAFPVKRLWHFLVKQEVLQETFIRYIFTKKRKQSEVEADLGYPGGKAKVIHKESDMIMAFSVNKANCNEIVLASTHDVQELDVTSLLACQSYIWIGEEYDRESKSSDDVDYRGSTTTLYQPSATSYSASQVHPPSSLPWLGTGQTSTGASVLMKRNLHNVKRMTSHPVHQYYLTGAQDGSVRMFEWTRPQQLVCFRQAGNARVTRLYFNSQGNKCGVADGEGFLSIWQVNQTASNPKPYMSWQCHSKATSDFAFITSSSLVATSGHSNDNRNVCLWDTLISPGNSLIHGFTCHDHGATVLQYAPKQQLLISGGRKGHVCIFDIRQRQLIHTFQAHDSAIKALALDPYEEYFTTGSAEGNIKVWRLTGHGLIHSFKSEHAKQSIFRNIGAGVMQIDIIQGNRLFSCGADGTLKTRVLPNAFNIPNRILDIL
UniProt Q9BPW9, sequence (Q9BPW9 whole entry, looked up): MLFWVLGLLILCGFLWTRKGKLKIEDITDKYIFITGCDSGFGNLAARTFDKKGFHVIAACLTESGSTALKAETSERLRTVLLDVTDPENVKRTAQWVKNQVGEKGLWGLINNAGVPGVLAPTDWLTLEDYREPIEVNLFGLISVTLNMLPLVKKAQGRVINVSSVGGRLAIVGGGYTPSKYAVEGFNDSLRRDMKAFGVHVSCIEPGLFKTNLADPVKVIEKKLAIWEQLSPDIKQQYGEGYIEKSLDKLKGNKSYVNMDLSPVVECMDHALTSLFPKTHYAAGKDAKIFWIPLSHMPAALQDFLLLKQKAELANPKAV
UniProt P50238, sequence (P50238 whole entry, looked up): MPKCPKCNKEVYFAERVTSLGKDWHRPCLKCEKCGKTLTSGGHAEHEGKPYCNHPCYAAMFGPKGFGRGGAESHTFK

Target	probe-labelled cysteine peptide fold change
DIAPH1_O60610_964_LQFSEQVENIKPEIVSVTAACEELR (UniProt O60610)	0.06
DDX6_P26196_324_VHCLNTLFSR (UniProt P26196)	0.183
DTWD2_Q8NBA8_143_FSEERDPELSTVCR (UniProt Q8NBA8)	0.0336
DHRS9_Q9BPW9_60_GFHVIAACLTESGSTALK (UniProt Q9BPW9)	0.197
DYNC1LI2_O43237_104_CNVWILDGDLYHK<|>DYNC1LI1_Q9Y6G9_117_CNVWILDGDLYHK (UniProt Q9Y6G9+O43237)	0.0237
DUSP23_Q9BVJ7_95_GEAVGVHCALGFGR (UniProt Q9BVJ7)	0.14
DCTPP1_Q9H773_110_CRVDLPLAVLSK (UniProt Q9H773)	-0.184
DMXL2_Q8TDJ6_62_HGNIQVSCVECSNQQGR (UniProt Q8TDJ6)	-0.593
DNMT1_P26358_580_HAQFVVEQVESYDEAGDSDEQPIFLTPCMR (UniProt P26358)	0.604
CRIP1_P50238_56_TLTSGGHAEHEGKPYCNHPCYAAMFGPK (UniProt P50238)	-1.02
DYNC1H1_Q14204_3573_WQASSLPADDLCTENAIMLK (UniProt Q14204)	-0.286
CPT2_P23786_512_CSEAFVREPSR (UniProt P23786)	-0.0581
DDX3X_O00571_128_WCDKSDEDDWSK (UniProt O00571)	-0.388
CRYBG1_Q9Y4K1_594+609_EVQLPTCHSNEPEVVSVASCAPPQEEVLGNEHSHCTAELAAK (UniProt Q9Y4K1)	-0.248
